Active and inactive are the calls of the source.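 How the source made its calls, unless noted: active means aptamer binding inhibition above 30%, about 3 SD of noise from non-fluorescent compounds; inactive means inhibition at or below 30%.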
How the values were obtained:
[1] = reduced mouse 2C T cell binding to pMHC/ICAM-1 vesicles – MLPCN validation set, flow cytometry, LFA-1/ICAM-1 modulator project, pilot screen (AID 2523;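 active means response below a set limit, under 55% cells CD8-positive and vesicle-bound, and CD8 cells' 90th-percentile brightness under 279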;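 on vesicle binding response: mean PE anti-B7-1 fluorescence of CD8+ cells relative to row control; 100% = QL9-loaded vesicles with DMSO vehicle in the same plate row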); conditions: 2C mouse CD8+ T cells, at 7 µM, stronger effect = lower value; double positive events: measured here: CD8+/vesicle+ event percentage
[2] = target: Integrin beta-1 (Homo sapiens) + Integrin alpha-4 (Homo sapiens) (UniProt P13612+P05556); assay: alpha4beta1 integrin LIBS antibody binding reduction – U937 cells, HUTS-21 mAb, flow cytometry, validation set, VLA-4 allosteric modulator project, pilot screen (AID 2674;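 active means inhibition above 50%, about 3 SD of the validation set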;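 further: antibody binding induced by the VLA-4 ligand LDV present at three times its Kd; 0% = LDV ligand with antibody and no compound and 100% = antibody without LDV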); conditions: HUTS-21 LIBS mAb binding, at 6.7 µM, stronger effect = higher value, binding induced by LDV ligand
Integrin beta-1 (Homo sapiens) + Integrin alpha-4 (Homo sapiens), sequence (P05556 whole entry, looked up): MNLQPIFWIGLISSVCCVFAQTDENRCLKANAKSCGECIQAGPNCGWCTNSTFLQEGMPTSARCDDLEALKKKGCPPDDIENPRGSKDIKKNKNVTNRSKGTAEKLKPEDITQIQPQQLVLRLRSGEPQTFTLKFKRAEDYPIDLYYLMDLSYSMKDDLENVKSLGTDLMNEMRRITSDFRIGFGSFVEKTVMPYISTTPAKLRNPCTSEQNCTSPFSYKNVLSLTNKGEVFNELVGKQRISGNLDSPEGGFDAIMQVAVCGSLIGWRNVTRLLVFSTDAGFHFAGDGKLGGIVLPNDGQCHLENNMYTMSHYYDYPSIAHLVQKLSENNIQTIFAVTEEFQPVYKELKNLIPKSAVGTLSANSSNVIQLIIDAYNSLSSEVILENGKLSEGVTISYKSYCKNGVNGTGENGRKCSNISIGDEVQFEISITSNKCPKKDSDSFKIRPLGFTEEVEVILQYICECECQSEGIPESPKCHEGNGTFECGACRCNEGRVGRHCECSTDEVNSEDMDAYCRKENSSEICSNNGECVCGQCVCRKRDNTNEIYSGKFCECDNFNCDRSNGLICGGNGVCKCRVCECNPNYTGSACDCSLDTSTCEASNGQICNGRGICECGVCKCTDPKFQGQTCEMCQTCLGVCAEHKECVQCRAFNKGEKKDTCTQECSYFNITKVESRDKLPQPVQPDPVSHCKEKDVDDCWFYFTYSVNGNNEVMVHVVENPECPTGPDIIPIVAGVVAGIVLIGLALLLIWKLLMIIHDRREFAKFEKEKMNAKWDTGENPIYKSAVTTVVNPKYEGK
Integrin beta-1 (Homo sapiens) + Integrin alpha-4 (Homo sapiens), sequence (P13612 whole entry, looked up): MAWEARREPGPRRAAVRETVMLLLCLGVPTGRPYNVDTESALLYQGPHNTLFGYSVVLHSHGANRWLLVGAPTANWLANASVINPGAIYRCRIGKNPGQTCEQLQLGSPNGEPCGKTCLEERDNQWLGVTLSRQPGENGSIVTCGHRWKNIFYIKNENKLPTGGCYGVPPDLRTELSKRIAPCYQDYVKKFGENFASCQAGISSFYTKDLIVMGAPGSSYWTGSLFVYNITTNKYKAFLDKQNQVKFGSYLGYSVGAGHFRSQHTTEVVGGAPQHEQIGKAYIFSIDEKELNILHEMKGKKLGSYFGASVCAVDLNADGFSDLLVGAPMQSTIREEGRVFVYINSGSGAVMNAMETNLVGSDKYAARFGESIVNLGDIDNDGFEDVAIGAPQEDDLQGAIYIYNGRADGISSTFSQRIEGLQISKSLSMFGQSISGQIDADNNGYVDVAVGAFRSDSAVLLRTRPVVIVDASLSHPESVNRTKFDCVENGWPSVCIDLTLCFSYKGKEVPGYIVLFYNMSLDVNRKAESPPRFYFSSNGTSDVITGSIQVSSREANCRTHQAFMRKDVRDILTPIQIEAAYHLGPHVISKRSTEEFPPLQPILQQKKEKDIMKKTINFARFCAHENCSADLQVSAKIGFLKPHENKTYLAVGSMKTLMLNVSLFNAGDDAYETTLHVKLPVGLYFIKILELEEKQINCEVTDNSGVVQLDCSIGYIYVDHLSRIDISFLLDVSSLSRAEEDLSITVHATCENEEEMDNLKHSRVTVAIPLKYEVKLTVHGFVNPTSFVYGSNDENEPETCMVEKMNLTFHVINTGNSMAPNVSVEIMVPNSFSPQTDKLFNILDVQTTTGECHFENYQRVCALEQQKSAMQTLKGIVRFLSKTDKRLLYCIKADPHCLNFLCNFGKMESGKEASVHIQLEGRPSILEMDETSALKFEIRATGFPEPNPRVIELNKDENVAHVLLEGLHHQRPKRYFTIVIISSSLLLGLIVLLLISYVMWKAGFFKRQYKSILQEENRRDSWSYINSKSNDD

[3] = calorie-restriction mimetic ROS inhibitors, yeast – validation compound set, pilot screen (AID 2706;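 active means superoxide response below 65% of plate, a cut near 3 SD across the whole screen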;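 further: yeast exposed to compound for one week at 30 degrees C before staining; 100% = mean of all compound wells on the same plate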); conditions: S. cerevisiae aging, superoxide DHE fluorescence; at 10 µM, stronger effect = lower value
[4] = target: Beta-adrenergic receptor kinase 1 (Homo sapiens) (UniProt P25098); assay: GRK2 binders displacing RNA aptamer, biochemical, validation, human GRK2, bead flow cytometry (AID 488806); conditions: bead-bound GRK2, FAM-aptamer displacement, at 10 µM, stronger effect = higher value
Beta-adrenergic receptor kinase 1 (Homo sapiens), sequence (P25098 whole entry, looked up): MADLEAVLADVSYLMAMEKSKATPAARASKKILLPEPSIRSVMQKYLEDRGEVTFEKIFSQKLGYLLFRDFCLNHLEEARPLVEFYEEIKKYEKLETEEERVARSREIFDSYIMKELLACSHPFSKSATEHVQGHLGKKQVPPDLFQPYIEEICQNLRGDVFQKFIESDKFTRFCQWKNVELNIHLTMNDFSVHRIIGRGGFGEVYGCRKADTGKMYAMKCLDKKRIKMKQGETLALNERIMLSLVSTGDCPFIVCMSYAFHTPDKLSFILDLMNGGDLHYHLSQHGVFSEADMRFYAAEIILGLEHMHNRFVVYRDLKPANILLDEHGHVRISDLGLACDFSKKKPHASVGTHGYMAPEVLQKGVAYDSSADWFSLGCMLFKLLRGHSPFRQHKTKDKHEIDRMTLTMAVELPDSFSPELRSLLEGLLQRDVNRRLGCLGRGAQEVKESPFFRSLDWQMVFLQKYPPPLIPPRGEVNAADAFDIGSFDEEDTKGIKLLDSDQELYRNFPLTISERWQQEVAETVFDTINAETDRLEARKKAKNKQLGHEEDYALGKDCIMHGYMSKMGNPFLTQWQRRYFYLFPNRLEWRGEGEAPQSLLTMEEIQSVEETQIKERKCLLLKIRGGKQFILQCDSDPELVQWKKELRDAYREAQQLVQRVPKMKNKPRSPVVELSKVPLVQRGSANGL

[5] = target: Beta-2 adrenergic receptor (Homo sapiens) (UniProt P07550); assay: agonist-induced loss of surface beta2AR – cell-based, FAP fluorogen, flow cytometry, validation set, pilot screen (AID 504459;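 active means percent response above 42, roughly 3 SD of non-fluorescent test compounds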;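 further: agonist-driven loss of surface beta2AR via internalization measured by FAP dye flow cytometry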); conditions: Am2.2-beta2AR cells, at 10 µM, stronger effect = higher value
Beta-2 adrenergic receptor (Homo sapiens), sequence (P07550 whole entry, looked up): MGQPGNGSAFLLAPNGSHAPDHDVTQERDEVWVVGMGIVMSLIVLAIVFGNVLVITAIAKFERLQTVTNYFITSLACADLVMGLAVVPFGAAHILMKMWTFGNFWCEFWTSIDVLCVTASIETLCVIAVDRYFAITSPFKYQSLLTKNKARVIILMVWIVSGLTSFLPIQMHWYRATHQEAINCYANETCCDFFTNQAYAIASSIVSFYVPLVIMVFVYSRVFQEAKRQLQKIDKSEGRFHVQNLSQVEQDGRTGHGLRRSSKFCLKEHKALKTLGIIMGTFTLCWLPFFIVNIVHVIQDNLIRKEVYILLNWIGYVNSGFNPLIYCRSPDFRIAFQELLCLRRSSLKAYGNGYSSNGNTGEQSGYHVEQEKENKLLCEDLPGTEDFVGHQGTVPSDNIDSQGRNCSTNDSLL

[6] = target: AP-2 complex subunit beta (Homo sapiens) (UniProt P63010); assay: beta-arrestin/AP2 interaction blockers – biochemical, validation set, GST-AP2 beads, flow cytometry, pilot screen (AID 504541;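 active means inhibition above 54%, about 3 SD of non-fluorescent compounds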;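 further: AP2 carries R879A mutation and is captured from E. coli lysate; bead-bound FITC arrestin peptide fluorescence measuring arrestin peptide binding to AP2; 0% = DMSO wells and 100% = excess unlabeled arrestin peptide control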); conditions: FITC arrestin peptide, at 10 µM, stronger effect = higher value, AP2 beta2 appendage fragment, R879A mutant
AP-2 complex subunit beta (Homo sapiens), sequence (P63010 whole entry, looked up, the tested form may be a part, one chain of several): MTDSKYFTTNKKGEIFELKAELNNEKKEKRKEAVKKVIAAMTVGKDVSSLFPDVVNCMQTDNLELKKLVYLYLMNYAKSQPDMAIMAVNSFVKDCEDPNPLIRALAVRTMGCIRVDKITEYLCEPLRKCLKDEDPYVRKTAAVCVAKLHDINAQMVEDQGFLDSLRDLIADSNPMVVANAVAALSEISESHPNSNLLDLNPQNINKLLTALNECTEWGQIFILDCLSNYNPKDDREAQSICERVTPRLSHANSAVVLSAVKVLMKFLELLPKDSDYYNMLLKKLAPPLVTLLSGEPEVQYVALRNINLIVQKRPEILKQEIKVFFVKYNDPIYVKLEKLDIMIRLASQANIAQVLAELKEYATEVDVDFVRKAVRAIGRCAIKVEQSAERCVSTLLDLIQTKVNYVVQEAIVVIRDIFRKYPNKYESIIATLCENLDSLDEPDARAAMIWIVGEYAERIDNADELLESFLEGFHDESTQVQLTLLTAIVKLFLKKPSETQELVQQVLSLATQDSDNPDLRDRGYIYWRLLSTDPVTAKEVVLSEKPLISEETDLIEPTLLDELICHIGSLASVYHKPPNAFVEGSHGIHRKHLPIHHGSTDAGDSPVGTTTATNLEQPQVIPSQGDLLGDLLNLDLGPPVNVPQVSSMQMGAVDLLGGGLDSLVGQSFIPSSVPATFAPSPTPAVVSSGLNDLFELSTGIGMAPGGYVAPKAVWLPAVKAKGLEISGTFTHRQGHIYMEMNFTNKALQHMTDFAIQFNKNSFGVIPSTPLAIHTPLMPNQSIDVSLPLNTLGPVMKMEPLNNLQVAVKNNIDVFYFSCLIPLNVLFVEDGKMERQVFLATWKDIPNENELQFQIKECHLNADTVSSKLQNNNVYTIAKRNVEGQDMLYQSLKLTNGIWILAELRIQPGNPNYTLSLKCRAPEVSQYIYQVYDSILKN

[7] = cytosolic pH regulators acting via V-ATPase – S. cerevisiae, pHLuorin, HTS validation (AID 504600; in the data active means response above about 15%;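 further: plate controls were DMSO for no effect and reference compound for full effect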); conditions: V-ATPase proton transport, at 10 µM, stronger effect = higher value
[8] = tested on: anti-desmoglein-3 scFv antibody binding to human DSG3; assay: blockers of pathogenic pemphigus antibody–desmoglein-3 binding – biochemical, validation compound set, bead-based, flow cytometry, pilot screen (AID 588368;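 active means binding below the plate cutoff, the plate median minus 3 SD, with a reading above zero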;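 further: signal is the median channel fluorescence of bead-bound GFP antibody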); conditions: Protein G beads, DSG3-Fc, scFv-GFP binding, at 10 µM, stronger effect = lower value
[9] = Nile Red efflux blockade in pump-expressing yeast – validation compound set, multiplex, phenotypic, pilot screen (AID 588506;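 active means efflux inhibition above 0.42, the validation set average plus 4 SD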;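 further: Nile Red retained in cells so higher fluorescence means more efflux inhibition; 0 = negative control wells and 1 = enniatin B 25 µM full block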); conditions: S. cerevisiae pump-expressing triplex, Nile Red efflux flow cytometry; at 10 µM; stronger effect = higher value; the pumps come from Candida albicans
[10] = target: ATP-binding cassette sub-family B member 6 (Homo sapiens) (UniProt Q9NP58); assay: blockers of ABCB6-driven porphyrin uptake – K562-ABCB6 cells, flow cytometry, validation set, pilot screen (AID 588550;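 active means inhibition above the screen-wide mean plus 3 SD, about 51%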;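 further: 0% = DMSO wells and 100% = benzethonium chloride 70 µM positive control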); conditions: K562-ABCB6 porphyrin accumulation, 1 h, at 10 µM, stronger effect = higher value
ATP-binding cassette sub-family B member 6 (Homo sapiens), sequence (Q9NP58 whole entry, looked up): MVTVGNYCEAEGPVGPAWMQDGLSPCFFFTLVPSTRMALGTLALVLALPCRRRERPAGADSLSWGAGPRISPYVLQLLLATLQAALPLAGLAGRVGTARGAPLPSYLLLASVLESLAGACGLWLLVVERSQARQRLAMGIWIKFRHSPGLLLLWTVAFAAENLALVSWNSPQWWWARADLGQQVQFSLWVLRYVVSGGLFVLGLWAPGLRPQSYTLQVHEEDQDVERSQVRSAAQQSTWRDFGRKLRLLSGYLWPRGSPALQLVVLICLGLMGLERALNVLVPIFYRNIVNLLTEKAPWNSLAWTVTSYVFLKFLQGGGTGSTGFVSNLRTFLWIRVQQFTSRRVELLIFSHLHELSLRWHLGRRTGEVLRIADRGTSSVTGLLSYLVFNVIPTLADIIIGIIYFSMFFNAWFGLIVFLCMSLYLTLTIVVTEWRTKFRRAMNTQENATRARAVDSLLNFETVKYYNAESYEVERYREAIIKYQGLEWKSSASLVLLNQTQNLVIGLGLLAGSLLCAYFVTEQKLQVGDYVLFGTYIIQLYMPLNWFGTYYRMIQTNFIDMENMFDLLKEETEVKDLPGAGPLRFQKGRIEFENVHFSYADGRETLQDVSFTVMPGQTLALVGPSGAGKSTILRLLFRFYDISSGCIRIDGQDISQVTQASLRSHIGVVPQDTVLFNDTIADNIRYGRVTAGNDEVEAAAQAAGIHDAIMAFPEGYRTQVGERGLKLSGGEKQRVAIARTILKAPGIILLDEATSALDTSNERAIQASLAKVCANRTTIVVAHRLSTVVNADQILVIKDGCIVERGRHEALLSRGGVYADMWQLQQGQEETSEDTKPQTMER

[11] = AML differentiation inducers, ER-HoxA9 marrow cells – cell-based, GFP/MAC1 double positive, flow cytometry, validation set, primary screen (AID 588685;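 active means differentiation response of at least 50%, scaled between solvent and reference control, from cells with both markers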;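 further: compound exposure lasts four days before antibody staining and flow analysis; 0% = DMSO wells and 100% = 5 µM fulvestrant positive control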); conditions: stronger effect = higher value, normalized: vehicle 0, fulvestrant 100

Cc1ccc(C(=O)NC(=S)NCCCN2CCOCC2)cc1
66.2%: double positive events [1]
inactive: vesicle binding response [1] 172% | inhibition [2] 5.49% | superoxide response (% of plate) [3] 96% | aptamer binding inhibition [4] 4% | response [5] 1.89% | inhibition [6] 4.05% | response [7] 5.81% | binding (% of control) [8] 103% | efflux inhibition (fraction of control) [9] -0.38 | inhibition [10] 13% | differentiation response [11] -0.82%

C[C@H](NC(=O)Nc1ccccc1F)C(=O)O
inactive: vesicle binding response [1] 272% | inhibition [2] -12.7% | superoxide response (% of plate) [3] 106% | aptamer binding inhibition [4] 6% | response [5] -5.56% | inhibition [6] -4.89% | response [7] -9.72% | binding (% of control) [8] 101% | efflux inhibition (fraction of control) [9] -0.24 | inhibition [10] 7% | differentiation response [11] -10.4%
66%: double positive events [1]

Cc1nnc(SCC(=O)N2CCCC(C(=O)c3ccc(Cl)cc3)C2)o1 (centres undefined)
71.9%: double positive events [1]
inactive: vesicle binding response [1] 299% | inhibition [2] 2.3% | superoxide response (% of plate) [3] 95.6% | aptamer binding inhibition [4] 1% | response [5] -7.42% | inhibition [6] -3.16% | response [7] 2.16% | binding (% of control) [8] 105% | efflux inhibition (fraction of control) [9] 0.3 | inhibition [10] 3% | differentiation response [11] -13.6%

O[C@@H](CNC[C@H](O)c1ccccc1)c1ccccc1
active: response [5] 43.5%
inactive: vesicle binding response [1] 156% | inhibition [2] -27.7% | superoxide response (% of plate) [3] 99.8% | aptamer binding inhibition [4] -3% | inhibition [6] 9.85% | response [7] 0.68% | binding (% of control) [8] 102% | efflux inhibition (fraction of control) [9] 0.01 | inhibition [10] 1% | differentiation response [11] 21.6%
62.7%: double positive events [1]

COc1ccccc1-c1c(C(F)(F)F)oc2cc(OC(=O)c3ccc([N+](=O)[O-])cc3)ccc2c1=O
inactive: vesicle binding response [1] 160% | inhibition [2] -1.97% | aptamer binding inhibition [4] 2% | response [5] -19.4% | inhibition [6] -4.55% | response [7] 1.11% | binding (% of control) [8] 99.3% | efflux inhibition (fraction of control) [9] 0.04 | inhibition [10] 1% | differentiation response [11] -5.97%
active: superoxide response (% of plate) [3] 49.2%
61.5%: double positive events [1]

Cc1ccc(C(=O)N2CC3(C(C)C)CN(C(=O)c4ccc(C)cc4)CC(C(C)C)(C2)C3=O)cc1
active: efflux inhibition (fraction of control) [9] 0.76
inactive: vesicle binding response [1] 224% | inhibition [2] -30.5% | superoxide response (% of plate) [3] 97.1% | aptamer binding inhibition [4] 3% | response [5] 24.4% | inhibition [6] 14.1% | response [7] -0.93% | binding (% of control) [8] 99.1% | inhibition [10] 5% | differentiation response [11] 7.2%
59.7%: double positive events [1]

CC(=O)N1CC2(C)CN(C(C)=O)CC(C)(C1)C2
inactive: vesicle binding response [1] 169% | inhibition [2] 8.25% | superoxide response (% of plate) [3] 91.7% | aptamer binding inhibition [4] -2% | response [5] -23.9% | inhibition [6] -12.9% | response [7] 1.35% | binding (% of control) [8] 100% | efflux inhibition (fraction of control) [9] 0 | inhibition [10] -1% | differentiation response [11] -4.99%
60.3%: double positive events [1]

N/C(=N/OS(=O)(=O)c1ccc([N+](=O)[O-])cc1)c1ccncc1
61.1%: double positive events [1]
inactive: vesicle binding response [1] 135% | inhibition [2] 1.59% | superoxide response (% of plate) [3] 108% | aptamer binding inhibition [4] 1% | response [5] -5.72% | inhibition [6] -1.57% | response [7] 6.86% | binding (% of control) [8] 107% | efflux inhibition (fraction of control) [9] -0.08 | inhibition [10] 18% | differentiation response [11] -8.96%

C=CCc1ccc(OCC(O)COc2ccc(CC=C)cc2OC)c(OC)c1
inactive: vesicle binding response [1] 140% | inhibition [2] 7.76% | superoxide response (% of plate) [3] 104% | aptamer binding inhibition [4] -1% | response [5] 7.14% | inhibition [6] 3.97% | response [7] 2.47% | binding (% of control) [8] 104% | efflux inhibition (fraction of control) [9] 0.4 | inhibition [10] 4%
active: differentiation response [11] 50.4%
58.6%: double positive events [1]

C[C@H](NC(=O)OC(C)(C)C)C(=O)NCC1CCC(C(=O)O)CC1 (some centres undefined)
58%: double positive events [1]
inactive: vesicle binding response [1] 166% | inhibition [2] 5.03% | superoxide response (% of plate) [3] 95.3% | aptamer binding inhibition [4] 6% | response [5] -13.5% | inhibition [6] -1.54% | response [7] 1.21% | binding (% of control) [8] 99.5% | efflux inhibition (fraction of control) [9] -0.06 | inhibition [10] 6% | differentiation response [11] 0.8%

OC(CCCN1CCCCC1)(c1ccccc1)c1ccccc1
62.8%: double positive events [1]
inactive: vesicle binding response [1] 250% | inhibition [2] 19.1% | superoxide response (% of plate) [3] 104% | aptamer binding inhibition [4] -3% | response [5] -0.72% | inhibition [6] -8.31% | response [7] 2.56% | binding (% of control) [8] 108% | efflux inhibition (fraction of control) [9] 0.34 | inhibition [10] 4% | differentiation response [11] -2.46%

CCCCC[C@H](O)/C=C/[C@@H]1[C@@H](C/C=C\CCCC(=O)O)[C@@H](O)C[C@H]1O
60.4%: double positive events [1]
inactive: vesicle binding response [1] 106% | inhibition [2] -49.3% | superoxide response (% of plate) [3] 96.5% | aptamer binding inhibition [4] 1% | response [5] -3.9% | inhibition [6] -12.4% | response [7] -1.19% | binding (% of control) [8] 98.8% | efflux inhibition (fraction of control) [9] 0.045 | inhibition [10] 1% | differentiation response [11] -11.9%

— PubChem BioAssay
